Source: PubChem BioAssay (EPA / NIEHS)
Results filed as inconclusive are left out. A structure can be active in one record and inactive in another. Activity calls are given as the source filed them. The calls were made as follows, unless noted: active = hit-call score of the fitted dose curve at least 0.9, where 1 is the maximum; inactive = score below 0.9.

What was measured:
[1] = TOX21_p53_BLA_p2_viability: Viability Assessment in the Tox21 HCT-116 p53 Agonism Beta-lactamase Assay, Phase 2 (AID 2283591; active = hit-call score of the fitted dose curve at least 0.9, where 1 is the maximum;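 also: actives lower the ATP signal meaning cytotoxicity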)
Method in brief: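 HCT116 p53-bla cells, 4000/well, dosed after 5 h plating (217-fold dilution of DMSO stocks) and incubated 16 h at 37C. Viability taken as cellular ATP by CellTiter-Glo luminescence after 30 min RT; signal loss marks cytotoxicity.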

[2] = target: Cellular tumor antigen p53 (Homo sapiens) (UniProt P04637); test: TOX21_p53_BLA_p2_ratio: Tox21 HCT-116 p53 Agonism Beta-lactamase Assay, Ratio, Phase 2 (AID 2283592; active = hit-call score of the fitted dose curve at least 0.9, where 1 is the maximum)
Chain of Cellular tumor antigen p53 (Homo sapiens) (P04637 whole entry, looked up): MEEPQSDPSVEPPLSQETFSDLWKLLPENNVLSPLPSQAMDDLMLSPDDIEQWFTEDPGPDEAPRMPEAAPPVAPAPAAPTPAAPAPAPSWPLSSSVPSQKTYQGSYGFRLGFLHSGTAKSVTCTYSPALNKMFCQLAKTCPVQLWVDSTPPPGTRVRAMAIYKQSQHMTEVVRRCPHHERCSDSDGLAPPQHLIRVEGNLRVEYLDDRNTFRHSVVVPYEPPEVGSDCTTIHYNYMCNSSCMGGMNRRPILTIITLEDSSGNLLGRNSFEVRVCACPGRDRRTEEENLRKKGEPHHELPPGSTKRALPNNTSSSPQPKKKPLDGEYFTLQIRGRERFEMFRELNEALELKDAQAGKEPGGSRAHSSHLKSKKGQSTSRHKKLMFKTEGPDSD
Method in brief: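 DMSO-normalized, positive-direction endpoint derived from the 460 nm/530 nm FRET ratio in HCT116 p53 beta-lactamase reporter cells exposed 16 h at 37C and loaded with CCF4-AM for 2 h.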

[3] = TOX21_p53_BLA_p3_viability: Viability Assessment in the Tox21 HCT-116 p53 Agonism Beta-lactamase Assay, Phase 3 (AID 2283593; active = hit-call score of the fitted dose curve at least 0.9, where 1 is the maximum;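 also: cells exposed to compound for 16 h before reading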)
Method in brief: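 HCT116 cells, 4000/well, dosed 5 h after plating by pin transfer (217-fold dilution from DMSO stock) and incubated 16 h at 37C, 5% CO2. Viability read as ATP luminescence with CellTiter-Glo after 30 min at room temperature.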

[4] = target: Cellular tumor antigen p53 (Homo sapiens) (UniProt P04637); test: TOX21_p53_BLA_p3_ratio: Tox21 HCT-116 p53 Agonism Beta-lactamase Assay, Ratio, Phase 3 (AID 2283596; active = hit-call score of the fitted dose curve at least 0.9, where 1 is the maximum)
Method in brief: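 Cells were seeded at 4000/well, rested 5 h at 37C, then dosed with DMSO compound solutions (217-fold dilution) for 16 h. CCF4-AM substrate was loaded for 2 h at room temperature, and the 460/530 nm emission ratio was fitted for gain of signal versus DMSO.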

[5] = TOX21_p53_BLA_p4_viability: Viability Assessment in the Tox21 HCT-116 p53 Agonism Beta-lactamase Assay, Phase 4 (AID 2283597; active = hit-call score of the fitted dose curve at least 0.9, where 1 is the maximum;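 also: hits lower the luminescence signal meaning cytotoxicity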)
Method in brief: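 In this multiplexed secondary endpoint, HCT116 cells (4000 per well, compound at 5 h, 16 h treatment) received CellTiter-Glo after the beta-lactamase read. Luminescence after 30 min RT reflects ATP, and falling signal marks cytotoxicity.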

[6] = TOX21_p53_BLA_p5_viability: Viability Assessment in the Tox21 HCT-116 p53 Agonism Beta-lactamase Assay, Phase 5 (AID 2283600; active = hit-call score of the fitted dose curve at least 0.9, where 1 is the maximum)
Method in brief: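 Here cell health was gauged by ATP levels in wells holding 4000 cells, each treated 16 h with DMSO-delivered compounds at 217-fold dilution; reduced luminescence marked toxicity.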

[7] = target: Cellular tumor antigen p53 (Homo sapiens) (UniProt P04637); test: TOX21_p53_BLA_p4_ratio: Tox21 HCT-116 p53 Agonism Beta-lactamase Assay, Ratio, Phase 4 (AID 2283601; active = hit-call score of the fitted dose curve at least 0.9, where 1 is the maximum)
Method in brief: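 HCT-116 p53 beta-lactamase reporter cells (4000/well) preincubated 5 h, then compound (217-fold dilution of DMSO stock) for 16 h at 37C. CCF4-AM substrate added 2 h at room temperature; 460/530 nm emission ratio fitted upward versus DMSO.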

[8] = CCTE_Shafer_MEA_dev_firing_rate_mean: CCTE's Neural Network Formation Assay for Mean Firing Rate, Shafer Lab (AID 2284031)
Method in brief: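 Spike frequency (spikes/recording length, averaged over active electrodes) was recorded on days 5, 7, 9 and 12 and collapsed to AUC; rat cortical cultures received compound continuously over 12 days of network development.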

[9] = CCTE_Shafer_MEA_dev_burst_rate: CCTE's Neural Network Formation Assay for Burst Rate, Shafer Lab (AID 2284042)
Method in brief: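 Developmental network assay measuring how 12-day exposure of rat cortical neuron cultures alters bursting on extracellular MEA recordings. Values are AUC of well-mean burst rate across four recording days, relative to DMSO vehicle.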

[10] = CCTE_Shafer_MEA_dev_per_burst_interspike_interval: CCTE's Neural Network Formation Assay for Burst Interspike Interval, Shafer Lab (AID 2284044);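 also: mean spike spacing inside bursts as AUC over recordings on days 5 7 9 12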
Method in brief: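 Spontaneous activity of maturing rat cortical networks is recorded on DIV 5, 7, 9 and 12 under chronic compound exposure beginning at plating. Endpoint: burst interspike interval well-mean, collapsed into trapezoidal AUC and fitted in the negative direction relative to DMSO.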

[11] = CCTE_Shafer_MEA_dev_burst_duration_mean: CCTE's Neural Network Formation Assay for Mean Burst Duration, Shafer Lab (AID 2284045);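 as to AC50: curve fitted for loss meaning shorter burst duration than DMSO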
Method in brief: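 Rat cortical cultures, 1.5 x 10^5 cells/well with laminin drop; continuous dosing days 0–12, media plus treatment refreshed DIV 5, 9. AxIS adaptive spike detection; mean single-electrode burst duration, AUC over four recordings, negative direction vs DMSO.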

[12] = CCTE_Shafer_MEA_dev_inter_network_spike_interval_mean: CCTE's Neural Network Formation Assay for Mean Inter-network Spike Interval, Shafer Lab (AID 2284047)
Method in brief: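 Compound was given at plating to primary rat cortical neurons and renewed with full medium changes on DIV 5 and 9. Extracellular activity was recorded on days 5, 7, 9, 12; AUC values were fitted for loss relative to DMSO control.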

[13] = CCTE_Shafer_MEA_dev_network_spike_number: CCTE's Neural Network Formation Assay for Number of Network Spikes, Shafer Lab (AID 2284048);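 also: synchronized bursts across electrodes counted on days 5 7 9 12 and integrated as AUC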
Method in brief: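 Rat cortical primary cultures on 48-well MEA (16 electrodes/well); continuous exposure DIV 0–12, full medium and treatment exchange DIV 5, 9. Readout: network spike count, AxIS adaptive detection, recordings DIV 5/7/9/12 collapsed to AUC; loss-of-signal fit, DMSO baseline.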

[14] = CCTE_Shafer_MEA_dev_network_spike_peak: CCTE's Neural Network Formation Assay for Mean Number of Electrodes in Network Spike, Shafer Lab (AID 2284049)
Method in brief: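 Network-spike peak electrode count from recordings on days 5, 7, 9 and 12 was combined as trapezoidal area under the curve. Rat cortical cultures were treated continuously from plating, with compound renewed at each feed (DIV 5, 9); fits versus DMSO.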

[15] = CCTE_Shafer_MEA_dev_spike_duration_mean: CCTE's Neural Network Formation Assay for Mean Spike Duration, Shafer Lab (AID 2284051);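 also: mean network spike duration pooled as area under curve over DIV 5 to 12 recordings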
Method in brief: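 With DMSO as baseline, loss of mean network spike duration was scored from extracellular recordings of rat cortical neurons on MEA plates. Exposure spanned plating to DIV 12; the four recording days were collapsed into one AUC value.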

[16] = CCTE_Shafer_MEA_dev_network_spike_duration_std: CCTE's Neural Network Formation Assay for Standard Deviation of Network Spike Duration, Shafer Lab (AID 2284052);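 also: area under curve of spike duration SD across recording days 5 to 12; hits are decreases in network spike duration SD versus DMSO vehicle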
Method in brief: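 Developing networks of rat cortical neurons were exposed over twelve days in vitro on 48-well MEA plates. Trapezoidal AUC of recordings (DIV 5–12) was analysed for signal loss relative to DMSO vehicle.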

[17] = CCTE_Shafer_MEA_dev_per_network_spike_spike_number_mean: CCTE's Neural Network Formation Assay for Mean Number of Spikes in a Network Spike, Shafer Lab (AID 2284053)
Method in brief: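 First, rat cortical cells (1.5 x 10^5/well) were seeded onto MEA wells; second, dosing began at plating and was refreshed on DIV 5 and 9; finally, network-spike spike counts across DIV 5–12 were summarized as AUC.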

[18] = CCTE_Shafer_MEA_dev_per_network_spike_spike_percent: CCTE's Neural Network Formation Assay for Percent of Spikes in a Network Spike, Shafer Lab (AID 2284054)
Method in brief: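 Read-out: percent of spikes falling in a 0.05 s window at network-spike peak, from spontaneous MEA recordings on days 5, 7, 9 and 12; trapezoidal AUC; loss of signal versus DMSO. Rat cortical cultures, compound present throughout.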

[19] = CCTE_Shafer_MEA_dev_LDH: CCTE's Lactate Dehydrogenase Assay for Cytotoxicity in the Neural Network Formation Assay, Shafer Lab (AID 2284068; active = hit-call score of the fitted dose curve at least 0.9, where 1 is the maximum;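 also: exposure for twelve days from plating with re-dosing on DIV 5 and 9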)
Method in brief: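 Developing rat cortical networks on MEA plates are exposed to compound for 12 days from plating. LDH activity is measured spectrophotometrically, with DMSO as baseline.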

[20] = CCTE_Shafer_MEA_dev_mutual_information_norm: CCTE's Neural Network Formation Assay for Mutual Information Normalization, Shafer Lab (AID 2284091)
Method in brief: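 Neurons from rat cortex were seeded at 1.5 x 10^5 cells/well onto PEI-coated MEAs in a laminin drop, then exposed to compound from day 0 for twelve days. Network recordings on four days gave mutual information, summarised by AUC relative to DMSO.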

[21] = CCTE_Shafer_MEA_dev_correlation_coefficient_mean: CCTE's Neural Network Formation Assay for Mean Correlation Coefficient, Shafer Lab (AID 2284093)
Method in brief: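 Extracellular firing from rat cortical networks on 48-well MEAs, DMSO-referenced, negative fitting direction. Compound present from plating to DIV12; mean pairwise correlation per well integrated over DIV5–12 recordings by trapezoidal AUC.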

[22] = IUF_NPC1b_proliferation_BrdU_72hr: Leibniz Research Institute for Environmental Medicine (IUF) 72-hour Neural Progenitor Cell Bromodeoxyuridine (BrdU) Proliferation Assay (NPC1b) (AID 2284207)
Method in brief: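 Luminescent BrdU ELISA measured DNA synthesis during the last 16 h of a 72 h exposure of primary human neural progenitor spheres grown with EGF and FGF. Signal was fitted relative to DMSO controls.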

[23] = IUF_NPC1a_proliferation_area_72hr: Leibniz Research Institute for Environmental Medicine (IUF) 72-hour Neural Progenitor Cell Proliferation Area Assay (NPC1a) (AID 2284208)
Method in brief: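 Measured in 3D suspension: each well held one primary hNPC sphere grown with EGF and FGF at pH 7.2-7.6. Compound stayed on for 72 h, then area was imaged; spheres lacking growth factors defined reduced proliferation.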

[24] = IUF_NPC1_viability_72hr: Viability Assessment at 72 hours in the Leibniz Research Institute for Environmental Medicine (IUF) Neural Progenitor Cell Proliferation Assay (NPC1) (AID 2284209)
Method in brief: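 Viability was measured by resazurin-to-resorufin fluorescence (alamar blue) after 72 h of continuous exposure without compound renewal. Each well held one hNPC sphere (gestational week 16-19 fetal cortex, 0.25-0.35 mm) cultured in EGF/FGF proliferation medium at 37C and pH 7.2-7.6.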

[25] = CCTE_Mundy_HCI_Cortical_Synap_Neur_Matur_NeuriteSpotCountPerNeuriteLength: CCTE's Synaptogenesis and Neurite Maturation Assay in rat cortical cells for Neurite Spot Count per Neurite Length, Mundy Lab (AID 2284210)
Method in brief: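 Read-out: synaptophysin puncta counted along MAP2-stained neurites, normalised to neurite length, by automated high-content imaging. Rat cortical cells; AraC DIV 5; chemical dosing DIV 7; termination DIV 12. DMSO baseline.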

Measured: AC50

C[C@H](CS)C(=O)N1CCC[C@H]1C(=O)O
active: [11] 21.6 µM
inactive: [1] | [2] | [3] | [4] | [5] | [6] | [7] | [8] | [9] | [10] | [11] | [12] | [13] | [14] | [15] | [16] | [17] | [18] | [19] | [20] | [21] | [22] | [23] | [24] | [25]
